# Screen size: about 290,000 compounds; about 890 (0.31%) were called active. No stated cut-off is given here; in the data, active means inhibition mostly above about 52% (no sharp cut-off); inactive means mostly below about 76%. The sample as a whole holds a higher share of actives than the screen did.
# Assay: cell-free HIV fusion peptide-binding blockers – biochemical, uHTS, fluorescence dequenching, primary screen (AID 1986)
# Settings: 30 min, stronger effect = higher value
# [1] = measured here: repeat confirmation average inhibition, at 18.6 µM
SMILES,inhibition (at 20 µM),inhibition [1] [%]
CCOC(=O)N1CCC(N2C(=O)c3ccccc3C2Nc2cc(C)cc(C)c2)CC1 (centres undefined),-0.9% (inactive),–
COC(=O)c1ccc(=O)c2nc3/c(=C/O)c(O)cc(=O)c3[nH]c12,56.3% (active),–
CCCOC(=O)C1C2C=CC3(CN(c4cccc(Cl)c4)C(=O)C13)O2 (centres undefined),0.8% (inactive),–
CC(C)(C)c1ccc(NC(=O)C2CCCN(c3cnccn3)C2)cc1 (centres undefined),-0.1% (inactive),–
O=C(/C=C/c1ccco1)Nc1cccnc1Cl,7.4% (inactive),–
COc1cnc(N(C)C)nc1Sc1cccc(Cl)c1,1.2% (inactive),–
C[n+]1cc(C(=O)N2CCCCC2)ccc1/C=C/c1c[nH]c2ccccc12,148% (inactive),–
COc1cc(/C=C(\C#N)c2nc3ccc(C)cc3[nH]2)c([N+](=O)[O-])cc1OC,-2.7% (inactive),–
CC(=O)Nc1ccc(C(=O)N/N=C/C2CC3C=CC2C3)cc1 (centres undefined),-0.7% (inactive),–
CC(C)(C)c1ccc(-c2nnc3sc(-c4ccncc4)nn23)cc1,-2.8% (inactive),–
CCCN1C(=O)/C(=C/c2ccc(N3CCCC3)c(C)c2)NC1=S,125% (inactive),–
Cc1ccc(C(=O)NCC(c2ccc(F)cc2)N2CCOCC2)cc1 (centres undefined),-1.6% (inactive),–
NC(=O)[C@@H]1CC2(CC(c3cccc(NC(=O)[C@@H]4CCC(=O)N4)c3)=NO2)CN1C(=O)Cc1ccc([N+](=O)[O-])cc1 (some centres undefined),-1.2% (inactive),–
Cn1nc(C(F)(F)F)cc1-c1ccc(S(N)(=O)=O)s1,2.8% (inactive),–
Cc1cc(/C=C(\C#N)c2nc3ccccc3[nH]2)c(C)n1C,54% (active),–
COc1ccc(Cc2nc3ccc(C(=O)N(C)CCc4cnn(C)c4)cc3o2)cc1OC,0.7% (inactive),–
COC(=O)c1cc(N2CCNCC2)nc2ccccc12,6.8% (inactive),–
CC(C)CC(C(=O)O)N1C(=O)C2C3c4ccccc4C(c4ccccc43)[C@@H]2C1=O (some centres undefined),-0.8% (inactive),–
O=C(N/N=C/c1cccs1)/C(=C/c1ccccc1)NC(=O)c1ccccc1,1.7% (inactive),–
Cc1ccc(N=Nc2c(O)[nH]c3ccc(F)cc23)cc1,111% (active),–
COc1ccccc1C(CNc1nc(C(F)(F)F)nc2ccccc12)N(C)C (centres undefined),1.8% (inactive),–
CC(/C=C1\SC(=S)N(NS(=O)(=O)c2ccc(C)cc2)C1=O)=C\c1ccccc1,56.5% (active),–
COc1ccc(OC)c(C2Nc3c(Cl)ccc(C(=O)O)c3C3C=CCC32)c1 (centres undefined),38.2% (inactive),–
COc1ccc(-n2c(C)cc(/C=C3\C(=N)N4N=C(CC(=O)N5CCOCC5)SC4=NC3=O)c2C)cc1,20.1% (inactive),–
S=C1NC(c2ccccc2)=CC(c2ccccc2)N1 (centres undefined),-0.8% (inactive),–

SMILES,inhibition (at 20 µM),inhibition [1] [%]
O=C(NN1C(=O)/C(=C/C=C/c2ccco2)SC1=S)c1ccncc1,68.5% (active),–
O=C(OCc1c(Cl)cccc1Cl)c1cccnc1,-1.3% (inactive),–
O=C1N/C(=N/NC(=O)c2cccc3ccccc23)S/C1=C\c1ccccc1OCc1ccccc1,80.3% (active),–
COc1ccc(C(=O)c2cc3cccc(OC)c3o2)cc1,-1% (inactive),–
CCc1oc2ccccc2c1C(=O)c1cc(Br)c(O)c(Br)c1,57.5% (active),71.4
CC(=O)Nc1ccc(S(=O)(=O)Nc2nc3ccccc3nc2Nc2ccc(S(N)(=O)=O)cc2)cc1,37.9% (inactive),–
S=C(NCc1ccccn1)Nc1ccccc1Cl,1.2% (inactive),–
O=C(Nc1ccccc1)c1ccc(NCC2CCCO2)c(S(=O)(=O)N2CCOCC2)c1 (centres undefined),-0.2% (inactive),–
COc1ccc(CN2C(=O)Cc3c2nc(N)c2c(N)nc(N4CCCCC4)c(C#N)c32)cc1,23.9% (inactive),–
COc1ccc(CCN2CCCn3c2nc2c3c(=O)n(CC(C)C)c(=O)n2C)cc1OC,0.5% (inactive),–
COCCCn1c(=O)/c(=C\c2ccccc2OC(C)C)s/c1=C(/C#N)C(=O)Nc1ccc(C(=O)O)cc1,77.3% (active),–
CCc1cc[n+](-c2nc3ccccc3nc2[N-]S(=O)(=O)c2ccc(Br)s2)cc1,96.6% (active),–
C#CCOCCOCCOCCNc1nc(N2CCN(C(=O)[C@H]([C@@H](C)CC)n3cc([C@@H](N)CC(C)C)nn3)CC2)nc(N2CCN(C(=O)[C@H](CCCCN)n3cc([C@@H](N)CO)nn3)CC2)n1,-1.1% (inactive),–
COc1cc(OC)c(OC)cc1CN1CCc2ccccc2C1,1% (inactive),–
O=S(=O)(Cc1ccccc1)NCC1CCCO1 (centres undefined),-2.7% (inactive),–
Cc1sc2ncnc(SCc3ccc(C(=O)O)cc3)c2c1C,9.5% (inactive),–
CCN1CCN(Cc2c(O)ccc3c2O/C(=C\c2ccc(C)cc2)C3=O)CC1,40.1% (inactive),–
Cc1cc(N2CCOCC2)n2nc(C(F)(F)F)c(-c3ccccc3)c2n1,0.1% (inactive),–
Oc1oc(-c2ccccc2Br)nc1C=Nc1ccc(Br)cn1,-0.2% (inactive),–
COc1cccc(NC(=O)CCc2nnc3ccc(NCc4ccco4)nn23)c1,1.7% (inactive),–
Cc1c(C(=O)N(Cc2nccn2C)C(C)C)oc2c(F)cccc12,-1% (inactive),–
COCC1CCN(C(=O)c2cc(COc3ccc(C)c(C)c3)on2)C1 (centres undefined),0.9% (inactive),–
CCCOc1cccc(C(=O)N(Cc2ccc(OC)c(OC)c2)C2CCS(=O)(=O)C2)c1 (centres undefined),1% (inactive),–
O=C1N/C(=C/c2ccc(N3CCCC3)cc2)C(=O)N1c1ccccc1,4.9% (inactive),–
O=C(O)COc1ccc(/C=C2\SC(=Nc3ccccc3)N(c3ccccc3)C2=O)cc1,36.9% (inactive),–

SMILES,inhibition (at 20 µM),inhibition [1] [%]
COc1ccccc1C(=O)N/C(=C/c1ccc(Br)cc1)C(=O)NCCO,7.1% (inactive),–
COCCNC(=O)C(c1ccc(F)cc1)N(Cc1ccco1)C(=O)CCC(=O)Nc1ccccn1 (centres undefined),-1.2% (inactive),–
COc1cc(COCC(O)CN2CCOCC2)cc(OC)c1OC (centres undefined),-2.1% (inactive),–
Cn1cccc1/C=C1\CC(C(C)(C)C)C/C(=C\c2cccn2C)C1=O (centres undefined),2.7% (inactive),–
O=C(O)CCn1cc(/C=C\C(=O)c2ccc(Cl)cc2)c(-c2cccc(Br)c2)n1,60.3% (active),–
CCS(=O)(=O)C1=NN2C(=N)/C(=C\c3ccc(OC(=O)c4ccco4)c(Br)c3)C(=O)N=C2S1,52.4% (active),–
Cc1oc(-c2cc(F)ccc2F)nc1CN1CCN(C)C(=O)[C@@H]1C,1.3% (inactive),–
COc1ccc(-c2cc(C(=O)Nc3ccc(S(=O)(=O)Nc4onc(C)c4C)cc3)c3ccccc3n2)cc1,64.1% (inactive),40.8
COc1ccc(NC(=O)CSc2nncc3ccccc23)cc1,-1.5% (inactive),–
CCN1C(=O)/C(=C/N2CCc3ccccc3C2)SC1=S,0.4% (inactive),–
COc1ccccc1/C=C/C(=O)NCC(=O)n1nc(C)cc1C,0.9% (inactive),–
N#Cc1c(NC(=S)NC(=O)c2ccccc2)sc2c1CCN(CCc1ccccc1)C2,138% (inactive),–
Nc1c(C(=O)OCC2CCCO2)c2nc3ccccc3nc2n1-c1ccc2c(c1)OCCO2 (centres undefined),0.3% (inactive),–
CN(C)c1nc(N)c([N+](=O)[O-])c(NCc2ccccc2)n1,-1.3% (inactive),–
Cc1ccccc1NC(=O)c1c(C)[nH]c(=S)c(C#N)c1-c1ccco1,66.5% (active),–
CCn1c(SCC(=O)NC(C)C)nnc1-c1cccs1,-1.3% (inactive),–
CC(C)CNS(=O)(=O)c1cc(C(=O)N2CCOCC2)c(Cl)cc1Cl,1.1% (inactive),–
CCOC(=O)/C(C#N)=C\c1ccc(N2CCN(C)CC2)cc1,4% (inactive),–
CCOC(=O)/C(C#N)=C/c1ccc(N2CCN(C)CC2)cc1,7.2% (inactive),–
COc1cc([N+](=O)[O-])ccc1NC(=O)N1CCCCCC1,-0.4% (inactive),–
O=C(Nc1cc(S(=O)(=O)N2CCCCC2)ccc1O)c1ccccc1NS(=O)(=O)c1ccc(F)c(F)c1,62.7% (active),–
CCCCCCCCCC[n+]1cccc(C(=O)N(CC)CC)c1,3% (inactive),–
CC(C)CSC1=NSC2=NC(=O)/C(=C\c3ccccc3)C(=N)N12,46.5% (inactive),–
CCOC(=O)C(NC(C)=O)(Nc1ccc(S(=O)(=O)Nc2cc(C)on2)cc1)C(F)(F)F (centres undefined),3.7% (inactive),–
Cc1c(C(=O)N2CCC(C)CC2)cccc1[N+](=O)[O-],-0.4% (inactive),–

SMILES,inhibition (at 20 µM),inhibition [1] [%]
CC(C)(C)C(=O)Nc1cccc(-c2nc3ccccc3[nH]2)c1,1.3% (inactive),–
Cc1cc2ccccn2c1C(=O)c1ccc(N/N=C/c2ccc(C(=O)O)cc2)c([N+](=O)[O-])c1,52.9% (active),–
CC1(C)CC(NCc2cccc([N+](=O)[O-])c2)CC(C)(C)N1,-1.8% (inactive),–
CC(C)(C)C1C/C(=C/c2ccco2)C(=O)/C(=C/c2ccco2)C1 (centres undefined),61.8% (active),–
O=C1NC(=S)N(C(=O)c2ccc(F)cc2)/C1=C/c1cccnc1,4.6% (inactive),–
COc1ccccc1NC(=O)c1nn(-c2ccc(F)c(F)c2)ccc1=O,-0.5% (inactive),–
COC(=O)c1c(/N=C/NOCc2ccc(Cl)cc2)sc2c1CCN(c1ncc(C(F)(F)F)cc1Cl)C2,-1.7% (inactive),–
N/C(=N\NC(=O)c1ccccc1Cl)c1cc2ccccc2oc1=O,0.3% (inactive),–
Cc1ccc(N=Cc2sc(O)c3ccccc23)cc1,101% (active),104
Cc1ccc(CNc2ccc3c(c2)OCO3)c(C)c1,52.3% (active),–
Cc1ccc(C2C3CSCC=C3C(C#N)=C(N)C2(C#N)C#N)cc1 (centres undefined),22.2% (inactive),–
O=C(O)c1ccc(-n2c(/C=C/c3cccc([N+](=O)[O-])c3)nc3ccccc3c2=O)cc1,1.4% (inactive),–
Cc1ccc(/C=C/c2nc3sc(C(=O)O)c(C)c3c(=O)[nH]2)cc1[N+](=O)[O-],73% (active),–
COc1ccc(OC)c2[nH]c(=O)c(CCNC(=O)c3ccc(S(=O)(=O)N4CCCCC4)cc3)cc12,-1.4% (inactive),–
Oc1ccc(N=C/C=C/c2cccc(Br)c2)cc1-c1nc2ccccc2s1,61.8% (inactive),5.5
Cn1c(=O)oc2cc(S(=O)(=O)N3CCCC(C(=O)N4CCc5ccccc5C4)C3)ccc21 (centres undefined),2.2% (inactive),–
CC(C)CNC(=S)N(CCN(C)C)Cc1cc2cc3c(cc2[nH]c1=O)OCO3,-2.4% (inactive),–
O=C1NC(=Nc2ccc3ccccc3c2)S/C1=C/c1ccco1,54.8% (active),–
CC(C)(C)c1ccc(/C=C2\Oc3c(ccc(O)c3CN3CCN(CCO)CC3)C2=O)cc1,17.8% (inactive),–
Cc1ccsc1/C=N/NC(=O)c1ccccn1,-0.7% (inactive),–
CC(/C=C1\SC(=S)N(NC(=O)c2ccc(C)cc2)C1=O)=C\c1ccccc1,6.4% (inactive),–
Oc1ccccc1/C=N/n1c(-c2ccccc2)n[nH]c1=S,0.3% (inactive),–
O=C(Nc1sc2c(c1C(=O)O)CCC2)c1ccccc1,12.1% (inactive),–
Cc1ccccc1OCc1nc(-c2ccc(-n3cccc3)cc2)no1,3.2% (inactive),–
COc1ccc(-n2c(C)cc(/C=C3\SC(=S)NC3=O)c2C)cc1,32.3% (inactive),–
